Among the data in PubChem BioAssay (NCI) are growth values, retold here.

Each structure is given as a SMILES string. The panel holds about 83,000 compounds, 20% with a hit somewhere; the sample as a whole holds those more often.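 Cell lines were cultured in 96-well plates, exposed to a single compound concentration, and assessed for percent growth 48 hours later.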 Unmarked numbers belong to inactive results. Active and inactive are the calls of the source. Rule for the calls: active = growth percent below 10; inactive = the rest.

Among the test systems are NCI-H23 lung; NCI-H226 lung; NCI-H322M lung; HOP-62 NSCLC; NCI-H460 lung; HOP-92 NSCLC; NCI-H522 lung; A549/ATCC NSCLC; 786-0 renal; COLO 205 colon; DU-145 prostate; K-562 leukemia; MALME-3M melanoma; MDA-MB-231 breast; RXF 393 renal; SF-268 CNS; SF-295 CNS; SF-539 CNS; UACC-257 melanoma; M14 melanoma.
Holding throughout (test): NCI-60 one-dose screen, 48 h (100 = growth as untreated, 0 = no growth, -100 = all killed)
Common to all, as to conditions: 10 µM unless noted

In the case of `CCOC(=O)c1cn2c3c(cc(C)cc3c1=O)C(=O)/C(=C/c1ccccc1)C2`, the growth in the experiment on NCI-H23 lung is 108%; in the experiment with NCI-H226 lung, 94%; in the experiment with NCI-H322M lung, 96.9%; with HOP-62 NSCLC it was 79.2%; in the experiment with NCI-H460 lung it was 104%; in the experiment on HOP-92 NSCLC it was 57.1%. The growth in the experiment with NCI-H522 lung was 75.8%; in the experiment with A549/ATCC NSCLC it was 89.1%; with 786-0 renal, 82.7%; in the experiment with COLO 205 colon, 93.4%; in the experiment with DU-145 prostate, 106%; with K-562 leukemia, 79.7%. The growth in the experiment on MALME-3M melanoma is 112%; in the experiment on MDA-MB-231 breast, 87.2%; with RXF 393 renal it was 74.6%; with SF-268 CNS it was 95.7%; in the experiment with SF-295 CNS, 92.6%; with SF-539 CNS it was 87.8%. In addition, the growth was 78.4% in the experiment on UACC-257 melanoma and 101% in the experiment with M14 melanoma.

Turning to `O=[N+]([O-])c1cccc(-c2nc3sccn3c2-c2ccnc(NCCCNS(=O)(=O)c3ccc(C(F)(F)F)cc3)n2)c1`, the growth in the experiment with NCI-H23 lung is 29.7%; with NCI-H226 lung it was 23.8%; in the experiment on NCI-H322M lung, 63.1%; in the experiment on HOP-62 NSCLC, 50%; in the experiment with NCI-H460 lung it was 40.2%; with HOP-92 NSCLC, 53%. Also, the growth with NCI-H522 lung was 20.8%; with A549/ATCC NSCLC it was 31.3%; with 786-0 renal, 51.8%; in the experiment on COLO 205 colon it was 24.7%; in the experiment with DU-145 prostate, 47.3%; with K-562 leukemia, 20.6%. Also, the growth with MALME-3M melanoma was 30.5%; with MDA-MB-231 breast, 57.3%; with RXF 393 renal, 55.6%; with SF-268 CNS it was 38.1%; in the experiment on SF-295 CNS, 27.2%; with SF-539 CNS, 70.9%. In addition, the growth in the experiment on UACC-257 melanoma is 37.4%; in the experiment on M14 melanoma, 27.7%.

In the case of `COc1ccc(-c2[nH]nc(N)c2-c2cc(OC)c3c(c2)OCO3)cc1`, the growth in the experiment on NCI-H23 lung was 63.4%; in the experiment on NCI-H226 lung it was 84.9%; in the experiment on NCI-H322M lung, 92.9%; with HOP-62 NSCLC, 59.8%; with NCI-H460 lung it was 33.1%; in the experiment on HOP-92 NSCLC, 69.7%. The growth with NCI-H522 lung is -21% (active); with A549/ATCC NSCLC, 52%; in the experiment with 786-0 renal, 77.6%; in the experiment on COLO 205 colon it was 61.3%; with DU-145 prostate, 92.3%; with K-562 leukemia, 22.4%. The growth is 46.9% with MALME-3M melanoma; 43% in the experiment with MDA-MB-231 breast; 95.9% in the experiment on RXF 393 renal; 64.9% in the experiment with SF-268 CNS; 53.9% with SF-295 CNS; 59.3% with SF-539 CNS. Besides, the growth is 79.3% with UACC-257 melanoma and 22.1% in the experiment with M14 melanoma.

In the case of `ClC(Cl)c1nc(-c2ccccc2)nc2cc(-c3ccccc3)nn12`, the growth was 51.5% with NCI-H23 lung; 89.9% in the experiment with NCI-H226 lung; 96.6% in the experiment on NCI-H322M lung; 44.4% in the experiment with HOP-62 NSCLC; 74.9% in the experiment with NCI-H460 lung; 62.8% with HOP-92 NSCLC. Also, the growth was 97.1% in the experiment with NCI-H522 lung; 46.1% in the experiment with A549/ATCC NSCLC; 80.1% in the experiment on 786-0 renal; 59.5% with COLO 205 colon; 32.4% in the experiment with DU-145 prostate; 36.9% with K-562 leukemia. Further, the growth in the experiment with MALME-3M melanoma was 93%; with MDA-MB-231 breast, 60%; with RXF 393 renal, 19.8%; in the experiment with SF-268 CNS, 57.2%; with SF-295 CNS it was 97.7%; in the experiment on SF-539 CNS it was 79%. For the same compound, the growth was 102% with UACC-257 melanoma and 98.7% in the experiment on M14 melanoma.

On to `CC(C)(C)n1cc(-c2ccnc(NCCCNS(=O)(=O)c3ccccc3)c2)c(-c2cccc(O)c2)n1`, for which the growth with NCI-H23 lung was 72.8%; with NCI-H226 lung it was 53.4%; with NCI-H322M lung, 59.1%; with HOP-62 NSCLC, 66.1%; in the experiment with NCI-H460 lung, 19.1%; in the experiment with HOP-92 NSCLC, 77.7%. The growth is 45% in the experiment on NCI-H522 lung; 38% in the experiment with A549/ATCC NSCLC; 25.8% in the experiment with 786-0 renal; 14.7% with COLO 205 colon; 55.1% in the experiment with DU-145 prostate; 4.86% (active) with K-562 leukemia. Besides, the growth was 44% in the experiment on MALME-3M melanoma; 38.6% with MDA-MB-231 breast; 52.8% in the experiment with RXF 393 renal; 50.8% with SF-268 CNS; 35.1% with SF-295 CNS; 38.3% in the experiment on SF-539 CNS. The growth in the experiment on UACC-257 melanoma was 47.2%; in the experiment on M14 melanoma it was 34.1%.

Turning to `COc1ccc(/C=N\NC(=O)CN2CCN(c3cc4c(cc3F)c(=O)c(C(=O)N/N=C/c3ccc(OC)c(OC)c3)cn4C3CC3)CC2)cc1OC`, the growth was -32% (active) with NCI-H23 lung; 52.1% in the experiment with NCI-H226 lung; 11.1% in the experiment on NCI-H322M lung; 9.47% (active) in the experiment with HOP-62 NSCLC; 3.65% (active) in the experiment on NCI-H460 lung; -2.77% (active) with HOP-92 NSCLC. The growth is 7.49% (active) in the experiment with NCI-H522 lung; 48.6% in the experiment on A549/ATCC NSCLC; 45.4% with 786-0 renal; 7.74% (active) with COLO 205 colon; 4.82% (active) in the experiment on DU-145 prostate; 13.3% with K-562 leukemia. The growth in the experiment with MALME-3M melanoma is -71.9% (active); with MDA-MB-231 breast, -22.9% (active); in the experiment on RXF 393 renal, 61.1%; in the experiment with SF-268 CNS, -10.9% (active); in the experiment with SF-295 CNS, 66.2%; with SF-539 CNS it was -21.8% (active). Further, the growth was 11.4% in the experiment on UACC-257 melanoma and 20.3% in the experiment with M14 melanoma.

Regarding `COc1ccc(/C=C2\Oc3cc(OCCCN4CCCC4)ccc3C2=O)c(OC)c1`, the growth in the experiment on NCI-H23 lung was 87.9%; in the experiment on NCI-H226 lung it was 96.4%; with NCI-H322M lung it was 94.6%; in the experiment on HOP-62 NSCLC it was 101%; in the experiment with NCI-H460 lung, 23.5%; with HOP-92 NSCLC, 83.8%. Also, the growth in the experiment on NCI-H522 lung is 75%; with A549/ATCC NSCLC, 80.5%; in the experiment on 786-0 renal, 89.4%; in the experiment with COLO 205 colon it was 92.8%; in the experiment on DU-145 prostate, 71.2%; in the experiment with K-562 leukemia, -30.4% (active). In addition, the growth with MALME-3M melanoma is 106%; in the experiment with MDA-MB-231 breast it was 78.8%; with RXF 393 renal, 77.3%; in the experiment with SF-268 CNS, 87.3%; in the experiment on SF-295 CNS, 99.8%; in the experiment with SF-539 CNS it was 51.6%. The growth in the experiment with UACC-257 melanoma was 103%; in the experiment with M14 melanoma it was 67.7%.
